Hits are enriched below; roughly 3% of the tested compounds scored in any of these assays.
Vif inh: HIV Vif inhibition; HEK293T cells, Vif self-association by quenched fluorescence, imaging, 24 h; inhibition, % at 7.49 µM; 0.35% of 340,000 active; in the data active means inhibition above about 50%, passing the limit was not always enough; inconclusive means no clear call, values can overlap the other calls; inactive means below about 31%
MITF TRPM1 HTS: activators of MITF-driven TRPM1 promoter activity in SK-MEL-5 cells; SK-MEL-5 TRPM1-promoter luciferase, 24 h; % of positive control, neutral wells = 0; 0.75% of 300,000 active; activation, % at 12.5 µM;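 active means mean activation of at least 80% with every replicate also reaching 80%; inconclusive means mean reaches 80% but some replicate falls short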
esBAF inh: SWI/SNF esBAF complex inhibition. mouse ES cells, Bmi1-luciferase knock-in reporter, 24 h; 100% = twice the neutral-well signal. reporter increase, % at 12.5 µM. 2% of 350,000 active. AID 602393; in the data active means activation above about 40%; inconclusive means no clear call, values can overlap the other calls;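 further: a rise in the Bmi1 reporter signal indicates esBAF inhibition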
PfHsp90 yeast 2: reduces growth (ATP signal) of yeast expressing P. falciparum Hsp90. S. cerevisiae expressing PfHsp90, BacTiter-Glo ATP, 48 h; yeast lacking PDR1 and PDR3 efflux regulators. 0.32% of 310,000 active. inhibition, % at 9.4 µM;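 active means every replicate shows inhibition above about 80%, whatever the replicate mean, limit read from the data; inconclusive means mean inhibition reaches the set limit but some replicate falls short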
N-glyco inh: blocks N-linked glycosylation in D54 reporter cells | AID 588692 | D54 ERlucT glycosylation luciferase reporter, 24 h; percent of 100 nM tunicamycin response | reporter increase, % at 12.5 µM | 0.23% of 360,000 active;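 active means mean luciferase reporter signal, scaled so untreated is 0 and the glycosylation-blocking control 100, at or above a set limit in every replicate; inconclusive means mean reaches the limit but not every replicate does; inactive means mean below the limit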;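 further: luciferase carries N-glycosylation sites so blocking glycosylation raises the light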
Wnt act: activators of Wnt/beta-catenin signaling | Wnt/beta-catenin reporter cell assay, activator, plate reader | activation, % at 9.35 µM | 1.2% of 300,000 active | AID 743398; in the data active means activation above about 30%, passing the limit was not always enough; inconclusive means no clear call, values can overlap the other calls
Of the large screens only hits and unclear results are named; the others gave an inactive call.

Cc1ccc(C(C)(C)NC(=O)C2CCC(=O)N(Cc3ccccc3F)C2)cc1 (stereo not given)	none
CCC(C)c1ccc(NC(=O)C2CC3CCC2C3)cc1 (stereo not given)	none (no result: MITF TRPM1 HTS, esBAF inh)
Cc1ccc2c(c1)COc1c3ccc(C(=O)NCC4CC4)cc3nn1-2	esBAF inh 93.7 (no result: Vif inh)
Cc1cc(N/N=C/c2ccc3c(c2)OCO3)nc2ccccc12	MITF TRPM1 HTS 98 (no result: esBAF inh)
Cc1ccc2cccc(OCC(=O)N3CC(C)CC(C)C3)c2n1 (stereo not given)	none (no result: esBAF inh)
Cc1cc(-c2ccccc2)nc(N/N=C/c2ccccc2F)n1	esBAF inh 56 (no result: MITF TRPM1 HTS)
Cc1noc(C)c1NC(=O)Nc1ccc2c(c1)C(=O)N([C@H](C)CO)C[C@@H](C)[C@@H](CN(C)C(=O)NC(C)C)OCCCC[C@@H](C)O2	none (no result: Vif inh, MITF TRPM1 HTS, PfHsp90 yeast 2, N-glyco inh, Wnt act)
CC1CCN(S(=O)(=O)c2cccc(C(=O)NCc3cccs3)c2)CC1	none (no result: Wnt act)
COc1cccc(CN(CC(=O)NC2CCCC2)C(=O)Cn2nnc(-c3cccs3)n2)c1	none (no result: esBAF inh)
CC1CC1C(=O)OCC(=O)Nc1ccc(N=Nc2ccccc2)cc1 (stereo not given)	MITF TRPM1 HTS inconclusive (no result: esBAF inh)
Cc1cc(=O)n2c3c(c4c(cc13)c(CN(C)C)cc(=O)n4C)OC2	N-glyco inh 31.2 (no result: MITF TRPM1 HTS, esBAF inh)
COc1cccc(N2CCN(c3cnc4ccccc4n3)CC2)c1	none (no result: esBAF inh)
COc1ccccc1CNC(=O)c1cc(-c2ccccc2)nn1Cc1cc(C)no1	none
Cc1ccc(Cn2cc(-c3ccccc3)nn2)cc1	esBAF inh 57.0
O=C(Nc1ccccc1C(=O)NCc1ccco1)c1ccccc1	none (no result: Wnt act)
C=CCOn1c(=O)c(-c2ccccc2)[n+]([O-])c2ccccc21	none
CC(=O)NC1CCC(OC(=O)Nc2ccccc2)CC1 (stereo not given)	esBAF inh 53.1
Cc1ccc(CSCCNC(=O)CSc2ccccc2)cc1	none
Cn1c(=O)c2c(nc(NCC3CCCC(CN)C3)n2Cc2ccc(Cl)cc2Cl)n(C)c1=O (stereo not given)	Vif inh 51
Cc1c(C(=O)NNC(=O)c2ccccc2O)oc2ccc(Br)cc12	none
CC1CCc2sc(C(=O)N3CCC(C(N)=O)CC3)cc2C1 (stereo not given)	Wnt act 36.4 (no result: MITF TRPM1 HTS)
Cc1cc(C)c2c(N)c(C(=O)Nc3ccccc3F)sc2n1	esBAF inh 50
Fc1ccc(-c2csc(N3CCC(c4ccccc4)C3)n2)cc1 (stereo not given)	esBAF inh 50.3
CCOc1ccc2oc(C(=O)Nc3cc(C)ccn3)c(C)c2c1	MITF TRPM1 HTS inconclusive, Wnt act 42.0 (no result: PfHsp90 yeast 2)
COc1ccc(-c2cc(-c3ccccc3)n[nH]2)c(O)c1	esBAF inh 83.4
CCCNC(=O)N1C[C@@H](C)[C@@H](OC)CN(C)C(=O)c2cc(NC(=O)CCC)ccc2OC[C@@H]1C	none (no result: Vif inh, MITF TRPM1 HTS, PfHsp90 yeast 2, N-glyco inh, Wnt act)
Cc1cccc2cc(C#N)c(SCC(=O)N3CC(=O)Nc4ccccc43)nc12	Vif inh 61 (no result: Wnt act)
O=C(Nc1nnc(-c2cccnc2)s1)c1cccs1	none
C[C@@H]1CCCCO[C@H](CN(C)S(=O)(=O)c2ccccc2)[C@@H](C)CN([C@@H](C)CO)C(=O)c2cc(NC(=O)Cc3ccccc3)ccc2O1	none (no result: Vif inh, MITF TRPM1 HTS, PfHsp90 yeast 2, N-glyco inh, Wnt act)
Cc1ccc(C(=O)Nc2ccc(N3CCOCC3)cc2N2CCOCC2)cc1	none
CC1=CC(C)[C@H](/C=N/n2c(=O)[nH]c3c([nH]c4ccc(Br)cc43)c2=O)C(C)C1 (stereo not given in full)	N-glyco inh 37.5
C(=N\Nc1nc2ccccc2[nH]1)/C1CCCCC1	none (no result: esBAF inh)
O=C(c1cc(COc2ccc(F)cc2Cl)on1)N1CCSCC1	esBAF inh 77.7
C=CCC(NCc1ccccc1)c1ccc(OC)cc1 (stereo not given)	none (no result: MITF TRPM1 HTS)
Cc1ccc(S(=O)(=O)N2CCC(=O)N([C@H](COCc3ccc(Cl)cc3Cl)Cc3ccccc3)CC2)cc1	none (no result: Vif inh, MITF TRPM1 HTS, esBAF inh, PfHsp90 yeast 2, N-glyco inh)
O=c1oc2ccccc2cc1-c1csc(NN=C2CCCCC2)n1	esBAF inh 66.4 (no result: Wnt act)
O=C(CCl)Nc1cc2[nH]c(=O)[nH]c2cc1Br	none (no result: esBAF inh, PfHsp90 yeast 2)
O=C(O)CC(c1ccccc1)c1ccccc1	none (no result: Wnt act)
COc1ccc(/C=C/C(=O)NC(=S)NNC(=O)c2cccs2)cc1	Vif inh 67 (no result: esBAF inh)
CC1SCC(=NOCc2ccccc2)CS1 (stereo not given)	Wnt act 48 (no result: MITF TRPM1 HTS, esBAF inh, PfHsp90 yeast 2)
C/C(=N\Nc1cccc(C(=O)O)c1)c1ccc(Cl)s1	esBAF inh 73
COC(=O)c1ccc(-c2nc3ccc(C)cc3o2)cc1	esBAF inh 52.5, Wnt act 55.4
Cc1ccc(NC(=O)C2CC2C)cc1S(=O)(=O)N1CCOCC1 (stereo not given)	none (no result: esBAF inh, PfHsp90 yeast 2)
COc1cc(/C=N/OCC(=O)NC2CCCCC2)ccc1OCc1ccccc1	none (no result: esBAF inh)
O=C(Nc1ccc(CSc2ccccc2)cc1)c1ccco1	esBAF inh 52
Cc1ccc(C(=O)n2nc(-c3cccnc3)nc2N)cc1	none (no result: esBAF inh, Wnt act)
Cc1nc(NC(=O)c2ccccc2)nc2cc3c(cc12)OCO3	esBAF inh 49.4
COc1cc(/C=N/OCC(=O)NC23CC4CC(CC(C4)C2)C3)ccc1OCc1ccccc1	esBAF inh 62.1
COc1ccc(-c2coc3c(C(=O)NCc4ccccc4)cccc23)c(C)c1	none (no result: MITF TRPM1 HTS, PfHsp90 yeast 2)
CCOC(=O)c1c(CN2CCN(Cc3ccccc3)CC2)n(C)c2cc(Br)c(OC)cc12	none
COC(=O)c1c(-c2ccccc2)c[nH]c1C	esBAF inh 51
CN1CCSc2ccc(C(=O)NCc3ccccc3)cc21	none (no result: MITF TRPM1 HTS)
Cc1ccc2nc(N/N=C/c3ccccc3F)nc(-c3ccccc3)c2c1	none (no result: esBAF inh)
CC(C(=O)NCc1ccc2c(c1)OCO2)c1ccc([N+](=O)[O-])cc1 (stereo not given)	none (no result: esBAF inh)
COc1cc(OC)c(S(=O)(=O)Nc2ccccc2N2CCCCC2)cc1NC(C)=O	none
Brc1ccc(OCc2cn3ccccc3n2)cc1	MITF TRPM1 HTS 92.9 (no result: esBAF inh, PfHsp90 yeast 2)
O=C1c2ccccc2C(=O)N1CCCOc1ccccc1	esBAF inh inconclusive
Cc1csc(NC(=O)CSc2ncnc3c2cnn3-c2ccccc2Cl)n1	Vif inh 73 (no result: Wnt act)
CSc1cccc(-n2cc(-c3ccc4c(c3)OCO4)[nH]c2=O)c1	esBAF inh 45.2 (no result: Wnt act)
C[C@@]12C(=O)Nc3ccc(Cl)cc3C(=O)N1[C@H]1c3ccccc3OC[C@@H]1[C@@H]2c1ccccc1	PfHsp90 yeast 2 107, N-glyco inh 28 (no result: Wnt act)
Cc1ccc(-c2cc(-c3ccc(F)cc3)n[nH]2)c(O)c1	none
Fc1cccc(/C=N/Nc2ccccn2)c1	MITF TRPM1 HTS 97 (no result: esBAF inh)
O=C1/C(=C/C=C/c2ccco2)SC(=S)N1NS(=O)(=O)c1ccccc1	none (no result: esBAF inh)
C[C@@H]1CN([C@H](C)CO)S(=O)(=O)c2ccc(C3=CCCC3)cc2O[C@@H]1CN(C)CC1CC1	none (no result: Vif inh, MITF TRPM1 HTS, PfHsp90 yeast 2, N-glyco inh, Wnt act)

High-throughput results deposited in PubChem by Broad Institute.
